Data from PubChem BioAssay (NCI).
About 83,000 compounds went through this panel and 20% of them were active in at least one assay; those are over-represented in the sample as a whole.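 Step 1: grow cells in 96-well plates. Step 2: add test compound at a single concentration. Step 3: incubate 48 h. Step 4: record percent growth.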 Activity calls are given as the source filed them. The calls were made as follows: active = growth percent below 10; inactive = the rest.

Experiments:
Assay in all cases: NCI-60 one-dose screen, 48 h (100 = growth as untreated, 0 = no growth, -100 = all killed)
Details in all cases: 10 µM unless noted
[1] = system: NCI-H23 lung
[2] = system: NCI-H226 lung
[3] = system: NCI-H322M lung
[4] = system: HOP-62 NSCLC
[5] = system: NCI-H460 lung
[6] = system: HOP-92 NSCLC
[7] = system: NCI-H522 lung
[8] = system: A549/ATCC NSCLC
[9] = system: 786-0 renal
[10] = system: COLO 205 colon
[11] = system: DU-145 prostate
[12] = system: K-562 leukemia
[13] = system: MALME-3M melanoma
[14] = system: MDA-MB-231 breast
[15] = system: RXF 393 renal
[16] = system: SF-268 CNS
[17] = system: SF-295 CNS
[18] = system: SF-539 CNS
[19] = system: UACC-257 melanoma
[20] = system: M14 melanoma

Measured: growth

CCSCC1CC(O)(c2ccccc2)CC(c2ccc(F)cc2)O1 (stereo not given)
inactive: [1] 26.6% | [2] 24.6% | [3] 45.4% | [4] 26.2% | [7] 53.9% | [8] 20.7% | [12] 11.9% | [14] 20.6% | [16] 20% | [18] 36.5% | [19] 35.7%
active: [5] -30.9% | [6] -9.6% | [9] -23.7% | [10] -94.8% | [11] 9.94% | [13] -17.8% | [15] -5.44% | [17] -14.8% | [20] 5.84%

Cc1nn(-c2ccccc2)c(Oc2c(Cl)cccc2Cl)c1/C=N/N=c1\sc2ccccc2n1C
inactive: [1] 72.5% | [2] 53.3% | [3] 82.2% | [4] 83.6% | [5] 17.4% | [6] 60.3% | [7] 65.5% | [8] 47.5% | [9] 50.8% | [10] 40.8% | [11] 67.7% | [12] 28.3% | [13] 81.6% | [14] 51.3% | [15] 54.7% | [16] 52.2% | [17] 54.3% | [18] 49.9% | [19] 71.3% | [20] 60.8%

O=C1c2ccc3c4c(ccc(c24)C(=O)N1CCCNCc1ccccc1Cl)C(=O)N(CCCNCc1ccccc1Cl)C3=O
inactive: [14] 16.7%
active: [1] -51.9% | [2] -57.1% | [3] -66.2% | [4] -19.8% | [5] -52.1% | [6] -7.21% | [7] -83.1% | [8] -84.1% | [9] -32.8% | [10] -15.9% | [11] -86.5% | [12] -38.2% | [13] -72.9% | [15] -94.2% | [16] -30.2% | [17] -52.2% | [18] -67.6% | [19] -90.6% | [20] -56.5%

O=C(c1nc2ccccc2[nH]1)C1C(c2ccc(Cl)cc2)C2CC3CCCC[C@H]3N2[C@@]12C(=O)Nc1cc(Cl)ccc12 (stereo not given in full)
inactive: [1] 58.6% | [2] 58.8% | [3] 62.2% | [4] 68.7% | [5] 23.1% | [6] 46.3% | [7] 56.4% | [8] 35.2% | [9] 48.4% | [10] 29.8% | [11] 62.1% | [12] 29% | [13] 43.9% | [14] 42.6% | [15] 35.7% | [16] 42.2% | [17] 32.6% | [18] 60.6% | [19] 45.7% | [20] 34.2%

CC(=O)c1cc2c(N)c(C(=O)Nc3cccc4ccncc34)sc2nc1C
inactive: [1] 102% | [2] 104% | [3] 105% | [4] 91.8% | [5] 104% | [6] 75.2% | [7] 96% | [8] 97.9% | [9] 98.5% | [10] 102% | [11] 109% | [12] 82.2% | [13] 101% | [14] 93% | [15] 104% | [16] 98.5% | [17] 85% | [18] 94.1% | [19] 96.2% | [20] 75.8%

C=C1C(=O)O[C@H]2[C@H]1CC/C(CNC(=O)C(C)c1ccc(CC(C)C)cc1)=C\CC[C@@]1(C)O[C@@H]21 (stereo not given in full)
active: [6] -19.1% | [7] 7.53% | [9] -86% | [10] -34.8% | [12] -13.8% | [13] -60.7% | [14] -1.8% | [15] -64.4% | [18] -74.8% | [19] -11.4% | [20] -74.3%
inactive: [1] 51.4% | [2] 75.1% | [3] 72.3% | [4] 60% | [5] 36.2% | [8] 42.2% | [11] 16.4% | [16] 43.9% | [17] 75.9%

O=[N+]([O-])c1ccc(NC(=S)N/N=C/c2cc3ccccc3n3nnnc23)cc1
active: [6] -5.68% | [18] 9.9%
inactive: [1] 30.1% | [2] 72% | [3] 51.9% | [4] 49.3% | [5] 32.2% | [7] 35.4% | [8] 55.6% | [9] 61.6% | [10] 96.9% | [11] 64.1% | [12] 12.5% | [13] 71.9% | [14] 61.2% | [15] 30.1% | [16] 38.3% | [17] 18.9% | [19] 90.2% | [20] 75.5%

CCCC/C=N/NC(=S)NCc1ccccc1
inactive: [1] 103% | [2] 98.6% | [3] 105% | [4] 82.1% | [5] 101% | [6] 93.6% | [7] 94.6% | [8] 97.9% | [9] 102% | [10] 100% | [11] 106% | [12] 91.7% | [13] 97% | [14] 98.8% | [15] 106% | [16] 102% | [17] 102% | [18] 94% | [19] 91.2% | [20] 87.4%

N/C(=N\C(N)=N\c1nc2ccccc2s1)c1cnccn1
active: [15] -43%
inactive: [1] 19.8% | [2] 22.5% | [3] 25.1% | [4] 40.2% | [5] 11.8% | [6] 47% | [7] 22.4% | [8] 21.1% | [9] 23.4% | [10] 16.2% | [11] 28.2% | [12] 17.1% | [13] 16.8% | [14] 58.1% | [16] 26.5% | [17] 28% | [18] 16% | [19] 35.5% | [20] 23.2%

N#Cc1c(NCc2ccccc2I)sc2c1CCCCC2
inactive: [1] 87.5% | [2] 87.5% | [3] 89.9% | [4] 91.3% | [5] 96.7% | [6] 88.8% | [7] 86.7% | [8] 85.7% | [9] 90% | [10] 108% | [11] 102% | [12] 95.3% | [13] 87.5% | [14] 85.4% | [15] 93.6% | [16] 93.7% | [17] 97.3% | [18] 97.3% | [19] 93.7% | [20] 97.3%

CCc1c(Cl)nc(N)nc1Nc1ccc(C)c(C)c1
inactive: [1] 96.9% | [2] 83.5% | [3] 110% | [4] 92.7% | [5] 80.7% | [6] 112% | [7] 81.9% | [8] 99.3% | [9] 101% | [10] 106% | [11] 99.5% | [12] 96.5% | [13] 100% | [14] 97.3% | [15] 93.9% | [16] 97.9% | [17] 93.2% | [18] 100% | [19] 105% | [20] 104%

CN(C)CC(O)c1ccc(/C=C/c2ccc(Cl)cc2)cc1 (stereo not given)
active: [3] -9.83% | [4] -50.2% | [5] -54.6% | [7] -84.4% | [8] -92.3% | [10] -46.4% | [11] -88.8% | [12] -47.6% | [14] -82.3% | [15] 8.01% | [16] -52.4% | [17] -48.2% | [18] -67.6% | [19] -81.2% | [20] -34.8%
inactive: [1] 33.5% | [2] 73.4% | [6] 15.5% | [9] 13.8% | [13] 21.9%

CN(C)c1ccc(Nc2c3ccccc3nc3cc(NC(=O)CCN4CCCC4)ccc23)cc1
active: [1] -42.5% | [2] -1.19% | [3] -14.6% | [4] -8.55% | [5] -65.5% | [6] -9.52% | [7] -32.8% | [8] -33.5% | [9] -54% | [10] -27.3% | [11] -38.5% | [12] -4.43% | [13] -90.9% | [14] -38.1% | [15] -6.44% | [16] -6.93% | [17] 6.34% | [18] -69% | [19] -52% | [20] -84.9%

COc1ccccc1/C=C1\Oc2cc(OCCN3CCCC3)ccc2C1=O
active: [12] -5.04%
inactive: [1] 82.8% | [2] 85.3% | [3] 99.8% | [4] 96.4% | [5] 84.6% | [6] 59.5% | [7] 89.8% | [8] 95.3% | [9] 82.5% | [10] 95.4% | [11] 89.2% | [13] 104% | [14] 81.8% | [15] 71.5% | [16] 91.3% | [17] 95.4% | [18] 85.9% | [19] 95% | [20] 77.2%

c1ccc(-c2c(-c3ccccc3)[n+](Cc3ccc4ccccc4c3)c(-c3cccc4ccccc34)n2Cc2ccc3ccccc3c2)cc1
active: [1] -38.4% | [2] -42.3% | [3] 4.47% | [4] -84.7% | [5] -80% | [6] -53.9% | [7] -39.5% | [8] -45.1% | [9] -68.3% | [10] -65% | [11] -51.3% | [12] -3.62% | [13] -87.9% | [14] -70.5% | [15] -94.3% | [16] -38.9% | [17] -86% | [18] -83.5% | [19] -42.5% | [20] -63.5%

Cc1cnc(C(=O)Nc2nc3ccc(S(=O)(=O)Nc4ccc(C5(C(F)(F)F)CC5)cc4)cc3[nH]2)cn1
active: [5] 0.982% | [10] -1.76% | [11] 1.12% | [15] -17.4% | [18] -1.85% | [20] 6.68%
inactive: [1] 33.9% | [2] 13.2% | [3] 33.9% | [4] 21.1% | [6] 32.8% | [7] 16% | [8] 23.7% | [9] 26.2% | [12] 10% | [13] 32.2% | [14] 47.2% | [16] 47% | [17] 20.6% | [19] 57.7%
